Here are results for eight compounds from PubChem BioAssay.

Where “and” joins values, the source holds several entries; their conditions need not be identical. Equal values may be shown once. Records with an inconclusive call do not appear. For part of these data: Results with a measured potency or affinity are listed apart. Calls of active or inactive are those of the source.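 Rule for the calls, unless noted: active = compounds killing one labelled cell type while sparing the other, by normalised counts and ratio limits, not self-fluorescent; inactive = the rest.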

The nature of experiment [1]: EMT-state selective cytotoxicity in co-culture – imaging, PC-3E GFP, TEM4-18 mCherry, primary screen (AID 1345086).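 For all read-outs here: cells exposed to compound for 72 h before imaging.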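 For red/green cell ratio (normalised): normalised mesenchymal count divided by normalised epithelial count so high means epithelial killing.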 The note with it: PC-3E GFP / TEM4-18 mCherry co-culture, imaging cell counts, at 1 µM; for red/green cell ratio (normalised): actives lie on both sides, counts scaled to control wells, 1 = unselective.
A short description of experiment [2]: blockers of polyQ-driven CASP3 activation – cell-based (AID 1583). Conditions: polyglutamine-induced caspase-3 activation, cell assay; stronger effect = higher value;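 tested at 10 µM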.
Experiment [3] is described as follows: yeast 75Q aggregation reduction – 75Q-TubU reporter (AID 1593). The note with it: Yeast 75Q polyglutamine aggregation reporter.
Experiment [4] in a line: restoration of touch response, mutant HTT neurons – whole organism, C. elegans mechanosensory neurons, N-terminal huntingtin (AID 1599). The note with it: C. elegans polyQ-huntingtin mechanosensory neurons, stronger effect = higher value.
A short description of experiment [5]: blockers of cytochrome c efflux from mitochondria – biochemical, purified mitochondria (AID 1603).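 Note: mouse liver mitochondria challenged with calcium chloride; signal normalized to the plate average as 100%.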 Conditions: stronger effect = lower value.
Experiment [6] is described as follows: polyglutamine aggregate formation blockers (AID 1604). Conditions: polyglutamine-induced protein aggregation inhibition assay; stronger effect = higher value; tested at 2.5 µM.
Experiment [7] in a line: glutamate transport activators, MN-1 cells, MN-1 cell line (AID 1612).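 Note: tested at 1 µM final; 0% = mean of DMSO vehicle wells on each plate; positive means more glutamate uptake than control and negative means less.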 The note with it: MN-1 motor neuron cells, stronger effect = higher value.
Experiment [8] in a line: 75Q-TubH aggregate inhibition, S. cerevisiae, yeast (AID 1616). The note with it: S. cerevisiae 75Q-TubH polyglutamine aggregation suppression; stronger effect = higher value.
Experiment [9] concerns Aerobactin synthetase IucA (Klebsiella pneumoniae). Nature of the experiment: inhibition of K. pneumoniae IucA enzyme – biochemical, Tocris library, absorbance (AID 1345561; call rule not given here;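 note: 100% = enzyme without compound and 0% = no enzyme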). The note with it: purified IucA enzyme assay, absorbance (OD) read-out; stronger effect = lower value;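 tested at 8 µM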.
A short description of experiment [10]: viability loss with induced miR-34 in A549 – imaging, A549 dox-inducible miR-34, nuclei and caspase counts, primary screen (AID 1347080;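 active = compounds whose cell count with miR-34 switched on is under 0.7 times the count with it off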). Conditions: A549 miR-34 inducible, Hoechst nuclei count, 48 h.
Experiment [11] is described as follows: galactose survival enhancers in mitochondrial complex I cybrids – cell-based, galactose medium, ATP luminescence, primary screen (AID 1645843;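 active = z-score of at least 1.8 in each of two replicates, scored against plate mean and spread of sample wells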;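 note: positive z means more ATP and so rescue of galactose-driven cybrid death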). The note with it: complex I mutant cybrid cells, 72 h, stronger effect = higher value.
Experiment [12] in a line: compounds altering viability of human ES cells (AID 493140; call rule not given here;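 note: cells exposed to compounds for four days before counting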). The note with it: human embryonic stem cell survival screen; stronger effect = higher value.
Experiment [13] in a line: P. berghei load reduction in hepatocytes – cell-based, HepG2, luciferase luminescence, HepG2 viability, primary screen (AID 624349; in the data active = parasite load remaining mostly below about 12%, no sharp cut-off; inactive = mostly above about 10%;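 note: 100% = mean of DMSO negative control wells on the same plate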). The note with it: P. berghei liver stage in HepG2, luciferase luminescence, concentration not given here; parasite load remaining: stronger effect = lower value; viability: measured here: HepG2 viability without parasites.
A short description of experiment [14]: viability loss in pontine glioma line – cell-based, SU-DIPG-XVII, MIPE5.0, CellTiter-Glo, qHTS, dose response (AID 1347060; cut-off not given, nearly all actives have AC50 up to about 26 µM). Conditions: CellTiter-Glo ATP luminescence.
Experiment [15] is described as follows: viability loss in pontine glioma line – cell-based, SU-DIPG-XIII, MIPE4.0, CellTiter-Glo, qHTS, dose response (AID 1347061; cut-off not given, nearly all actives have AC50 up to about 37 µM;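 note: cells exposed to compound for 48 hours before readout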). The note with it: CellTiter-Glo ATP luminescence.
A short description of experiment [16]: viability loss in pontine glioma line – cell-based, SU-DIPG-XXV, MIPE5.0, CellTiter-Glo, qHTS, dose response (AID 1347065; cut-off not given, nearly all actives have AC50 up to about 26 µM;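 note: cells exposed to compound for 48 hours before ATP readout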). The note with it: CellTiter-Glo ATP luminescence.
The nature of experiment [17]: growth inhibition of DIPG cells – cell-based, MIPE4.0 library, CellTiter-Glo luminescence, qHTS (AID 1347066; cut-off not given, nearly all actives have AC50 up to about 30 µM;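 note: cells exposed to compound for 48 hours before readout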). The note with it: SU-DIPG-VI viability, CellTiter-Glo ATP luminescence.
Experiment [18] is described as follows: JHH-DIPG-1 glioma cell viability, MIPE5.0 library, CellTiter-Glo luminescence, qHTS (AID 1347067; cut-off not given, nearly all actives have AC50 up to about 26 µM;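 note: cells exposed to compound for 48 hours before readout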). Conditions: JHH-DIPG-1 glioma viability, CellTiter-Glo ATP luminescence.
Experiment [19] in a line: growth inhibition of DIPG cells – cell-based, MIPE5.0 library, qHTS (AID 1347068; cut-off not given, nearly all actives have IC50 up to about 30 µM). Conditions: SU-DIPG-XXV viability.
Experiment [20] in a line: MELAS cybrid and Rieske KO viability enhancers – cell-based, MELAS cybrids, Rieske KO mouse fibroblasts, CellTiter-Glo, primary screen (AID 1508586;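 active = mean z-score across replicates of 1.96 or higher in either the MELAS or the Rieske mutant cell line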;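 note: z relative to plate mean and SD of compound and empty wells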). The note with it: low glucose.
Where [21] appears, read: measured here: epithelial PC-3E GFP cell survival.
The mark [22] stands for this setting: measured here: mesenchymal TEM4-18 mCherry cell survival.
The mark [23] stands for this setting: stronger effect = lower value, cell number ratio, induced over uninduced.
Where [24] appears, read: measured here: relative caspase fold change +Dox/-Dox.
[25] abbreviates: measured here: total cells with miR-34 induction, stronger effect = lower value.
The mark [26] stands for this setting: measured here: total cells without miR-34 induction.

Regarding `CC(C)[C@H]1COC(=S)N1C(C)CC(=O)N1CCOC1=O` (some centres undefined), the red/green cell ratio (normalised) in experiment [1] was 1.02 (inactive). Also, the results for the normalised cell number in experiment [1] (setting [21]) and in experiment [1] (setting [22]) were 1.09 and 1.11, respectively.

As to `C/C=C/c1cc2c(c(=O)o1)C(=O)[C@@H](O)[C@H](C)O2`, the red/green cell ratio (normalised) in experiment [1] is 1.02 (inactive). Moreover, the normalised cell number was 0.9 in experiment [1] (setting [21]) and 0.92 in experiment [1] (setting [22]).

In the case of `C#C[C@]1(O)CC[C@@H]2C3[C@H](C)CC4=C(CCC(=O)C4)[C@H]3CC[C@@]21C` (some centres undefined), the red/green cell ratio (normalised) in experiment [1] is 1.13 (inactive). Moreover, the results for the normalised cell number in experiment [1] (setting [21]) and in experiment [1] (setting [22]) were 1.07 and 1.21, respectively.

As to `CC(C)C[C@@H](NC(=O)OCC1c2ccccc2-c2ccccc21)C(=O)O`, in experiment [2], the inhibition is -9.47%. In [3], this compound came in with a score of -0.27. Besides, in [4], the rescue above control was 2.38. For the same compound, the cytochrome c release ratio in [5] came to 0.77. Also, the inhibition of aggregation in [6] was -14.3%. This compound displayed a glutamate uptake change in experiment [7] of 4.64%. In experiment [8], this compound registered an aggregation suppression score of 0.0751. In addition, the red/green cell ratio (normalised) in experiment [1] was 0.8 (inactive). For the same compound, the results for the normalised cell number in experiment [1] (setting [21]) and in [1] (setting [22]) were 1.21 and 0.97, respectively. For the same compound, the remaining activity in experiment [9] was 97.5% (inactive). Further, the fold change is 0.883 (inactive) in [10] (setting [23]) and 0.962 in experiment [10] (setting [24]). The results for the cell count in [10] (setting [25]) and in experiment [10] (setting [26]) were 8270 and 9370, respectively. Also, the z-score in [11] was -0.5 (inactive).

`CC1CCC2OC2C/C=C/C(=O)c2c(O)cc(O)cc2CC(=O)O1` (centres undefined): in experiment [1], the red/green cell ratio (normalised) is 0.83 (inactive). For the same compound, the normalised cell number is 0.88 in [1] (setting [21]) and 0.73 in [1] (setting [22]).

`C=C1C/C=C(\C)CC[C@@H]2[C@@H]1CC2(C)C`: in experiment [1], the red/green cell ratio (normalised) is 1.09 (inactive). Also, the normalised cell number in [1] (setting [21]) came out at 0.98; in experiment [1] (setting [22]), 1.07.

Consider `CC(CCC(=O)O)[C@H]1CCC2C3CC[C@@H]4CCCC[C@]4(C)C3CC[C@@]21C` (some centres undefined), for which the red/green cell ratio (normalised) in [1] was 0.93 (inactive). Also, the normalised cell number in [1] (setting [21]) was 1.12; in [1] (setting [22]), 1.04.

In the case of `O=c1c(O)c(-c2ccc(O)cc2)oc2cc(O)cc(O)c12`, the survival in [12] was 7.5 (inactive). The parasite load remaining in [13] was 80.6% (inactive). Further, the viability in experiment [13] stood at 69.5%. In addition, the red/green cell ratio (normalised) in experiment [1] was 1 (inactive). Also, the normalised cell number in [1] (setting [21]) and in experiment [1] (setting [22]) was 1.03 throughout. In addition, the remaining activity in experiment [9] was 107% (inactive). The compound was classed as inactive in [14], in experiment [15], in [16], in [17], in [18] and in experiment [19]. Moreover, the fold change in experiment [10] (setting [23]) is 0.974 (inactive) and 0.869 (inactive) and 0.836 (inactive); in [10] (setting [24]), 0.804 and 0.921 and 1.47. Also, the cell count in experiment [10] (setting [25]) is 9050 and 8750 and 6630; in experiment [10] (setting [26]), 9290 and 10100 and 7930. Also, the z-score in experiment [20] (MELAS cybrid survival, CellTiter-Glo 48 h, stronger effect = higher value) was -0.357 (inactive); in [20] (Rieske KO mouse fibroblast survival, CellTiter-Glo 72 h) it was 0.291; in [11], -0.765 (inactive).
